Most compounds without a hit are left out; they make up all but 0.37% or so of the library.
HRas wt GTP: human HRas wildtype GTP binding, change in either direction. GTP binding activity, % at 10 µM. GST-Ras wt beads, Bodipy-FL-GTP binding, flow cytometry; actives lie on both sides. 0.14% of 190,000 active;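 active = GTP binding activity at least 20% away from the 100% baseline, either lowered as inhibitor or raised as activator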;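 note: 0% = unlabeled GTP competition control and 100% = no-compound control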
Target sequence (P01112 whole entry, looked up): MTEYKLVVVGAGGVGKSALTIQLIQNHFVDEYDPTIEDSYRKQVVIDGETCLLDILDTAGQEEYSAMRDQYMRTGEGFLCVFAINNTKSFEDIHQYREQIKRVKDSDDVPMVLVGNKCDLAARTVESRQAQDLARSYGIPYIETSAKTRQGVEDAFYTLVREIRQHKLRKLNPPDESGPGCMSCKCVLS
Rab2 wt GTP: changes GTP binding to wildtype dog Rab2A, up or down; P61105; GST-Rab2 wt beads, Bodipy-GTP binding, flow cytometry; GTP binding activity, % at 10 µM; 0.19% of 190,000 active; AID 760;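 active = GTP binding activity at least 20 points away from 100%, either lowered or raised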;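 note: 0% = beads with excess unlabeled GTP and 100% = no-compound control corrected for plate trend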
Rab7 wt GTP bind: dog Rab7 wildtype GTP binding, inhibitors and activators | GST-Rab7 beads, fluorescent GTP binding, flow cytometry; actives lie on both sides; untreated = 100%, excess cold GTP = 0% | GTP binding activity (percent of control), % at 10 µM | 0.055% of 190,000 active | AID 758;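 active = fluorescent GTP binding to Rab7 beads changed by at least 20 points from the 100% baseline, either direction, mostly lower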;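 note: median green fluorescence of bound Bodipy-FL-GTP per Rab7 bead population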
Rac1 wt GTP bind: human Rac1 wildtype GTP binding, inhibitors and activators. GST-Rac1 beads, fluorescent GTP binding, flow cytometry; actives lie on both sides; 0 = cold GTP competed, 100 = untreated. GTP binding activity (% of control), % at 10 µM. 0.27% of 190,000 active. P63000;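 active = GTP binding activity at least 20 points away from the 100% control level, either lower or higher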
Cdc42 wt: changes GTP binding to wildtype human Cdc42. P60953. GST-Cdc42 beads, Bodipy-GTP binding, flow cytometry; actives lie on both sides. percent activity (GTP binding), % at 10 µM. 0.2% of 190,000 active. AID 761;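 active = percent activity GTP binding at least 20 points away from the 100% baseline, either down as inhibitor or up as activator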;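 note: median bead fluorescence of bound Bodipy-FL-GTP at 100 nM; 0% = excess unlabeled GTP control and 100% = no compound control; below 100% means less GTP binding so inhibitor and above means activator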
Target sequence (P60953 whole entry, looked up): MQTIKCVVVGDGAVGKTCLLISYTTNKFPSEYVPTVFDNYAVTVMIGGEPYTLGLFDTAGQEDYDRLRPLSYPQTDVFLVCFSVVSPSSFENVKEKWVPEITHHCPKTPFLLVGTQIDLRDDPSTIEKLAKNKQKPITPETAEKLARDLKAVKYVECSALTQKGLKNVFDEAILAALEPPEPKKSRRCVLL
Rac1 act GTP bind: alters GTP binding to activated mutant human Rac1. P63000. GST-Rac1 activated beads, fluorescent GTP binding, flow cytometry; actives lie on both sides; 100% means binding = to untreated wells. percent activity (GTP binding), % at 10 µM. 0.11% of 190,000 active. AID 764;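 active = GTP binding at least 20 percentage points away from the 100% baseline, in either direction, so actives lie on both sides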
The depositor's hits bear a star; [ ] = another dose, or the depositor's remark.

SMILES | HRas wt GTP | Rab2 wt GTP | Rab7 wt GTP bind | Rac1 wt GTP bind | Cdc42 wt | Rac1 act GTP bind
COc1cc(/C=C2/C(C)=C(C#N)c3nc(N)c(C#N)c(C)c32)ccc1OCC(=O)O | 85.0 | 81.0 | 87.0 | 87.0 | 80.0 | 80.0
CCN1/C(=C\C=C2\C(=O)N(C)C(=S)N2C)Sc2ccccc21 | 83.0 | 94.0 | 93.0 | 88.0 | 97.0 | 88.0
NC1=NC(=O)/C(=C/c2cn(CCC(=O)O)nc2-c2ccc(F)cc2)S1 | 97.0 | 98.0 | 98.0 | 96.0 | 97.0 | 100.0
CNC(=O)C(C)NS(=O)(=O)c1ccc(F)cc1 (stereo unspecified) | 40.0* | 36.0* | 27.0* | 34.0* | 37.0* | 36.0*
COc1ccc(C(=O)NC(=S)N2CC(C)OC(C)C2)cc1 (stereo unspecified) | 91.0 | 98.0 | 93.0 | 137.0*[activator] | 154.0*[activator] | 98.0
CCn1c(=N)c(S(=O)(=O)c2ccc(C)cc2)cc2c(=O)n3ccccc3nc21 | 84.0 | 84.0 | 95.0 | 74.0* | 81.0 | 90.0
O=C(CCl)Nc1cccn2ncnc12 | 110.0 | 113.0 | 105.0 | 120.0*[activator] | 114.0 | 102.0
O=C(CCl)Nc1ccc(Oc2cnc3ccccc3n2)cc1 | 101.0 | 101.0 | 101.0 | 102.0 | 103.0 | 100.0
NC(=O)CSc1nnc(C2CC2)n1-c1ccccc1 | 99.0 | 97.0 | 99.0 | 102.0 | 101.0 | 101.0
CCOC(=O)c1nn(-c2ccccc2)c(=O)cc1SC(C)C | 95.0 | 63.0* | 96.0 | 97.0 | 99.0 | 96.0
O=C(O)c1cccc(NC(=S)N/N=C/c2ccccc2OCc2ccc(Br)cc2)c1 | 97.0 | 93.0 | 98.0 | 94.0 | 89.0 | 94.0
CCN1C(=O)/C(=C/C=C2/Sc3ccc4ccccc4c3N2CCO)SC1=S | 78.0* | 84.0 | 81.0 | 75.0* | 78.0* | 83.0
N#Cc1c(C(F)(F)F)cc(-c2ccc(Cl)cc2)[nH]c1=O | 81.0 | 81.0 | 78.0* | 78.0* | 76.0* | 78.0*
CCOc1ccc2nc(SCC(=O)N3c4ccccc4Sc4ccccc43)c(C#N)cc2c1 | 102.0 | 100.0 | 102.0 | 105.0 | 100.0 | 100.0
COc1ccc2c(C)nc(N/C(N)=N/S(=O)(=O)c3ccc(C)cc3)nc2c1 | 88.0 | 87.0 | 95.0 | 77.0* | 84.0 | 89.0
CSc1ccc(/C=C(/NC(=O)c2ccc(C)cc2)C(=O)Nc2cccc(F)c2)cc1 | 101.0 | 100.0 | 102.0 | 106.0 | 103.0 | 98.0
Cc1nnc2ccc(-c3cccc(NC(=O)c4ccc(Br)o4)c3)nn12 | 86.0 | 86.0 | 91.0 | 79.0* | 88.0 | 90.0
CCCc1cc(=O)[nH]c(SCc2ccccc2)n1 | 102.0 | 101.0 | 103.0 | 104.0 | 102.0 | 99.0
Cc1cc2[nH]c3c(c[n+](C)c4ccccc34)c2cc1C | 87.0 | 87.0 | 94.0 | 76.0* | 85.0 | 94.0
Cn1ccs/c1=N\C(=O)Nc1ccccc1 | 100.0 | 102.0 | 107.0 | 101.0 | 100.0 | 98.0
O=C(N/N=C/c1ccc2nccnc2c1)c1cccc([N+](=O)[O-])c1 | 88.0 | 86.0 | 97.0 | 77.0* | 82.0 | 89.0
CCCc1nc2oc3c(=O)[nH]cnc3c2c2c1CCCC2 | 82.0 | 81.0 | 93.0 | 79.0* | 82.0 | 85.0
O=S(=O)(Nc1cccc(-c2cn3cccnc3n2)c1)c1ccccc1 | 75.0* | 74.0* | 87.0 | 70.0* | 86.0 | 85.0
COc1cc(/C=C2\SC(c3ccccc3)=NC2=O)cc(Cl)c1O | 81.0 | 77.0* | 88.0 | 81.0 | 78.0* | 81.0
COc1cc(/C=N/NC(=O)CN(Cc2ccco2)S(=O)(=O)c2ccccc2)ccc1O | 84.0 | 81.0 | 94.0 | 77.0* | 86.0 | 90.0
COc1ccc(-c2cc(C(F)(F)F)c3c(n2)sc2c(O)cc(=O)[nH]c23)c(OC)c1 | 80.0 | 78.0* | 93.0 | 80.0 | 89.0 | 89.0
O=c1cc(-c2ccccc2)n(S(=O)(=O)c2ccccc2)o1 | 97.0 | 96.0 | 95.0 | 101.0 | 98.0 | 100.0
CCOC(=O)C1=NOC(C(=O)NN(C)c2ncc(C(F)(F)F)cc2Cl)C1 (stereo unspecified) | 99.0 | 102.0 | 107.0 | 99.0 | 96.0 | 98.0
